Test [1] in a line: A CellTox Green Cytotoxicity Assay to monitor cytotoxicity in HEK293 cells - 32 hour (AID 1224881). Also: nearly all actives have a fitted effect of over 40% in size. Also: potency is read from the fitted curve at half-maximal effect. As to conditions: CellTox Green fluorescence; series mostly up to 76.8 µM. In outline:
(§1)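 Each value comes from one timepoint of a single continuous run in which HEK293 cells with CellTox Green were exposed to compound for up to 40 h at 37 C, dye fluorescence rising with cell death.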

A short description of test [2]: A CellTox Green Cytotoxicity Assay to monitor cytotoxicity in HepG2 cells - 0 hour (AID 1224882). Also: nearly all actives have a fitted effect of over 35% in size. The note with it: CellTox Green fluorescence; series mostly up to 76.8 µM. A digest of the protocol:
(§2)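 Continuous culture of HepG2 cells with a membrane-impermeant DNA dye; rising fluorescence marks dead cells. Compound exposure lasted up to 40 h at 37 C, with reads every 8 h from 0 h.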

A short description of test [3]: A CellTox Green Cytotoxicity Assay to monitor cytotoxicity in HepG2 cells - 32 hour (AID 1224883). Also: nearly all actives have a fitted effect of over 50% in size. Also: potency is read from the fitted curve at half-maximal effect. As to conditions: CellTox Green fluorescence; series mostly up to 76.8 µM. A digest of the protocol:
as §2

The nature of test [4]: A CellTox Green Cytotoxicity Assay to monitor cytotoxicity in HEK293 cells - 8 hour (AID 1224884). Also: nearly all actives have a fitted effect of over 35% in size. As to conditions: CellTox Green fluorescence; series mostly up to 76.8 µM. A digest of the protocol:
as §1

The nature of test [5]: qHTS RealTime-Glo MT Cell Viability Assay in HepG2 cells - 16 hour (AID 1224885). Also: nearly all actives have a fitted effect of over 50% in size. Also: potency is read from the fitted curve at half-maximal effect. As to conditions: RealTime-Glo luminescence; series mostly up to 76.8 µM. A digest of the protocol:
(§3)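 Luminescence read-out: viable HepG2 cells reduce a prosubstrate to a NanoLuc substrate, giving a signal proportional to live cell number. Reads taken at 0, 8, 16, 24, 32 and 40 h of compound exposure at 37 C.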

The nature of test [6]: qHTS RealTime-Glo MT Cell Viability Assay in HEK293 cells - 24 hour (AID 1224886). Also: nearly all actives have a fitted effect of over 50% in size. Also: potency is read from the fitted curve at half-maximal effect. The note with it: RealTime-Glo luminescence; series mostly up to 76.8 µM. In outline: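 Nonlytic real-time viability readout: viable cells convert prosubstrate to NanoLuc substrate, giving luminescence proportional to live cell number. HEK293, 600 cells/well, compound added after 5 h, continuous culture at 37 C.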

Test [7] in a line: qHTS RealTime-Glo MT Cell Viability Assay in HEK293 cells - 8 hour (AID 1224887). Also: nearly all actives have a fitted effect of over 50% in size. Also: potency is read from the fitted curve at half-maximal effect. As to conditions: RealTime-Glo luminescence; series mostly up to 76.8 µM. In outline: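 qHTS format; HEK293 cells with NanoLuc/prosubstrate reagent, 37 C/5% CO2 for 5 h pre-dosing; compounds 23 nL in DMSO; luminescence at each time point reflects viable cells.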
The nature of test [8]: A CellTox Green Cytotoxicity Assay to monitor cytotoxicity in HEK293 cells - 16 hour (AID 1224888). Also: nearly all actives have a fitted effect of over 35% in size. The note with it: CellTox Green fluorescence; series mostly up to 76.8 µM. In outline:
as §1

A short description of test [9]: qHTS RealTime-Glo MT Cell Viability Assay in HepG2 cells - 0 hour (AID 1224889). Also: nearly all actives have a fitted effect of over 50% in size. The note with it: RealTime-Glo luminescence; series mostly up to 76.8 µM. A digest of the protocol:
as §3

A short description of test [10]: A CellTox Green Cytotoxicity Assay to monitor cytotoxicity in HepG2 cells - 8 hour (AID 1224890). Also: nearly all actives have a fitted effect of over 45% in size. The note with it: CellTox Green fluorescence; series mostly up to 76.8 µM. A digest of the protocol: as §2

The structures appear in SMILES notation. Several values for one entry are separate records, joined by “and”; a condition that tells them apart may be missing. Equal values may be shown once. Records with an inconclusive call do not appear. Activity calls are given as the source filed them. Calls follow the shape of the dose curve; as a rule, active = well fitted curve in the direction sought with a large enough effect in the repeat runs; inconclusive = weak or mixed curves; inactive = no such curve, though single readings can be large; an effect the other way counts as inactive or inconclusive.

For `C1CS1`, the Potency result in test [1], in [2], in test [3], in test [4], in test [5] and in test [6] was “inactive” throughout. The Potency entry in test [7], in test [8] and in test [10] was “inactive” throughout. In addition, in test [9], the compound was called inactive.

For the compound `O=C1c2ccccc2C(=O)N1SC(Cl)(Cl)Cl`, the Potency in test [1] was 21.6 µM (active) and 8.71 µM (active); in test [3], 24.2 µM (active) and 12.3 µM (active); in test [5] it was 19.5 µM (active); in test [6] it was 5.42 µM (active) and 6.16 µM (active). The Potency result in test [2], in test [4], in test [8] and in [10] was “inactive” throughout. For the same compound, the call in [9] was inactive.

On to `CCOC(=O)c1cn2nc(OP(=S)(OCC)OCC)cc2nc1C`, for which the Potency entry in test [1], in test [2], in test [3], in [4], in test [5] and in [8] was “inactive” throughout. Moreover, the Potency entry in [10] is “inactive”. The Potency in test [6] and in [7] was 17.4 µM (active) in each case.

In the case of `CC1(C)[C@H](C(=O)O[C@H](C#N)c2cccc(Oc3ccccc3)c2)[C@@H]1C=C(Br)Br`, the Potency entry in test [1], in [2], in test [3], in test [4], in test [5] and in test [6] was “inactive” each time. Further, the Potency entry in [7], in test [8] and in [10] was “inactive” each time. For the same compound, the compound was classed as inactive in test [9].

Consider `COC1CC(=C(c2cccs2)c2cccs2)C[N+](C)(C)C1` (centres undefined), for which the Potency entry in test [1], in test [2], in test [3], in test [4], in test [5] and in test [6] was “inactive” throughout. For the same compound, the Potency result in [8] and in test [10] was “inactive” throughout. Moreover, the compound was called inactive in test [9].

Consider `CCSCc1ccccc1OC(=O)NC`, for which the Potency entry in test [1], in test [2], in test [3], in [4], in test [5] and in test [6] was “inactive” in each case. Also, the Potency entry in test [8] and in [10] was “inactive” in each case. In addition, the call in test [9] was inactive.

Consider `C=CC(=O)OCC`, for which the Potency entry in test [1], in test [2], in [3], in test [4], in [5] and in test [6] was “inactive” throughout. Moreover, the Potency entry in test [8] and in test [10] was “inactive” each time. The outcome in test [9] was inactive.

For the compound `CC[N+]1(CCOC(=O)C(O)(c2ccccc2)c2ccccc2)CCCCC1`, the Potency result in test [1], in [2], in test [3], in test [4], in test [5] and in test [6] was “inactive” throughout. Besides, the Potency result in test [7], in [8] and in test [10] was “inactive” each time. For the same compound, in test [9], the compound was called inactive.

In the case of `CC(C)(C)OOC(C)(C)CCC(C)(C)OOC(C)(C)C`, the Potency entry in [1], in [2], in test [3], in [4], in test [5] and in test [6] was “inactive” in each case. The Potency result in test [7], in test [8] and in test [10] was “inactive” throughout. For the same compound, the compound was classed as inactive in test [9].

For the compound `CCCCC(CC)COC(=O)c1c(Br)c(Br)c(Br)c(Br)c1C(=O)OCC(CC)CCCC` (centres undefined), the Potency result in test [1], in [2], in test [3], in test [4], in [5] and in [6] was “inactive” throughout. The Potency result in [7], in [8] and in test [10] was “inactive” each time. Moreover, the result in [9] was inactive.

For the compound `CON(C)C(=O)Nc1ccc(Cl)cc1`, the Potency result in test [1], in test [2], in test [3], in test [4], in [5] and in [6] was “inactive” each time. For the same compound, in test [8], the Potency entry was “inactive”. The compound was called inactive in test [9].

For the compound `CNC(=O)Oc1cccc(N=CN(C)C)c1`, the Potency entry in [1], in [2], in test [3], in test [4], in [5] and in test [6] was “inactive” in each case. Besides, the Potency entry in test [8] and in test [10] was “inactive” throughout. For the same compound, in test [9], the result was inactive.

Turning to `O=C(N[C@H]1CN2CCC1CC2)c1ccc2c(c1)OCCO2`, the Potency entry in [1], in [2], in [3], in test [4], in test [5] and in test [6] was “inactive” in each case. Besides, the Potency entry in test [8] and in test [10] was “inactive” in each case. Also, the outcome in [9] was inactive.

`CCCN(CCC)c1c([N+](=O)[O-])cc(C(C)C)cc1[N+](=O)[O-]`: the Potency entry in test [1], in test [2], in test [3], in test [4], in test [5] and in test [6] was “inactive” in each case. Moreover, the Potency entry in test [7], in [8] and in test [10] was “inactive” throughout. For the same compound, the compound was classed as inactive in [9].

As to `CCCCCl`, the Potency result in [1], in [2], in test [3], in [4], in [5] and in test [6] was “inactive” in each case. Also, the Potency result in test [8] and in test [10] was “inactive” each time. In addition, the result in test [9] was inactive.

With `C#CC(O)(C=CCl)CC` (centres undefined), the Potency entry in test [1], in [2], in test [3], in test [4], in test [5] and in [6] was “inactive” throughout. The Potency entry in test [8] and in test [10] was “inactive” in each case. For the same compound, the compound was classed as inactive in test [9].

For `CCOP(=S)(OCC)Oc1ccc(S(C)=O)cc1` (centres undefined), the Potency result in [1], in [2], in test [3], in test [4], in test [5] and in [6] was “inactive” each time. Further, the Potency entry in [7], in test [8] and in test [10] was “inactive” each time.

For `CC(C)(c1ccccc1)c1cc(-n2nc3ccccc3n2)c(O)c(C(C)(C)c2ccccc2)c1`, the Potency entry in test [1], in [2], in test [3], in [4], in [6] and in test [7] was “inactive” throughout. Moreover, in [8], the Potency entry is “inactive”. In test [9], the result was inactive.

As to `CCC(C)Cl` (centres undefined), the Potency result in test [1], in test [2], in [3], in test [4], in test [6] and in test [7] was “inactive” in each case. Also, the Potency result in test [8] and in test [10] was “inactive” each time. Also, the call in test [9] was inactive.

For `O=C=NC1CCCCC1`, the Potency result in test [1], in [2], in test [3], in test [4], in test [6] and in test [7] was “inactive” throughout. Besides, the Potency result in [8] and in [10] was “inactive” each time. In addition, the outcome in [9] was inactive.
